# Measurements: PubChem BioAssay AID463173 (ICCB-Longwood Screening Facility, Harvard Medical School, 2010)
# Hit rate of the full screen: of about 52,000 compounds, about 4,300 (8.3%) were called active. Cut-off read from the data, not from the text of the source: active = survival mostly below about 52% (no sharp cut-off); inactive = mostly above about 56%. The list comes from a sample in which actives are over-represented; it also holds similar structures and randomly drawn compounds.
# System: DeltatarO mutant
# Assay: growth inhibition of S. aureus wild type versus tarO mutant, primary screen, teichoic acid synthesis inhibitors, RN4220, OD600 (AID 463173)
# Details: OD600, 18 h, stronger effect = lower value, screened at 18.75 µg/mL (by protocol)
row,Structure (SMILES),survival
1,CCOC(=O)c1c(NC(C)=O)c2c3c(sc2n1Cc1cc(C)ccc1C)CCCC3,98% (inactive)
2,CC(=O)N1CCC(N(Cc2ccco2)C(=O)Nc2cccc(C)c2)CC1,130% (inactive)
3,Oc1ccc(-c2nc3ccc(Cl)cn3c2Nc2ccc(Cl)cc2)cc1,16% (active)
4,CCOc1ccc(-c2cc(CCCC(=O)NCCc3ccc(OC)c(OC)c3)no2)cc1,91% (inactive)
5,O=C(CCCn1c(=O)c2cccn2c2ccccc21)Nc1cccc(Cl)c1,41% (active)
6,CC1CCCCN1Cc1c(O)ccc2c(=O)c(-c3ccccc3Cl)c(C(F)(F)F)oc12 (stereo unspecified),55% (inactive)
7,CC(C)c1nnc(N2C(=O)c3oc4ccccc4c(=O)c3C2c2cccc(O)c2)s1 (stereo unspecified),62% (inactive)
8,COC(=O)c1c(N)n(-c2ccc(OC)c(Cl)c2)c2nc3ccccc3nc12,93% (inactive)
9,COc1ccc(NC(=O)CC2SC(=Nc3ccccc3)N(CCO)C2=O)cc1 (stereo unspecified),95% (inactive)
10,Cc1nc2sc(C)c(C)n2c(=O)c1S(=O)(=O)N1CCN(c2ccccc2F)CC1,68% (inactive)
11,COc1cc(Cl)c(C)cc1NC(=O)c1cnc(N2CCCCC2)c2ccccc12,115% (inactive)
12,CCOc1ccc(OCC)c(-n2cnnn2)c1,71% (inactive)
13,O=C(CSc1nc2c([nH]c3ccccc32)c(=O)n1-c1ccc(Cl)cc1)c1ccccc1,94% (inactive)
14,CCC(C(=O)NCc1ccccc1)n1nc(C)c2sc3ccccc3c2c1=O (stereo unspecified),70% (inactive)
15,CCS(=O)(=O)N1CCc2cc(C(=O)NCCc3ccc(OC)c(OC)c3)ccc21,69% (inactive)
16,CCCn1cnc2cc(NC(=O)c3cc(OC)c(OC)c(OC)c3)ccc21,66% (inactive)
17,CC(C)(O)C1Cc2cc(/C=C/C(=O)O)c(O)cc2O1 (stereo unspecified),88% (inactive)
18,CCCCCCSc1nnc2c(n1)OC(C)Nc1ccc(Br)cc1-2 (stereo unspecified),75% (inactive)
19,CC(=O)c1cccc(Nc2ccc3cc(S(=O)(=O)N4CCCC4)ccc3n2)c1,101% (inactive)
20,COc1ccc(-c2cc(C(N)=O)on2)c(OC)c1,99% (inactive)
21,Cc1ccc(NC(=O)C2CCN(S(=O)(=O)c3ccc4c(c3)CCCC(=O)N4)CC2)cc1N(C)C,120% (inactive)

row,Structure (SMILES),survival
1,CCOc1ccc(NC(=O)c2cc3nc(-c4ccc(OC)cc4)cc(C(F)(F)F)n3n2)cc1,134% (inactive)
2,O=C(Nc1ccc(F)cc1)C1CCN(S(=O)(=O)c2ccc3c(c2)CCCN3C(=O)C2CCC2)CC1,73% (inactive)
3,O=S(=O)(NCC(c1cccs1)S(=O)(=O)c1ccccc1)c1ccc(F)c(C(F)(F)F)c1 (stereo unspecified),92% (inactive)
4,COc1ccc(OC)c(CNC(=O)c2nn(C)c3c2CS(=O)(=O)c2ccccc2-3)c1,74% (inactive)
5,CN1C(=O)Cc2cc(S(=O)(=O)CCC(=O)N3CCN(c4ccc(Cl)cc4)CC3)ccc21,86% (inactive)
6,Cc1ccc(S(=O)(=O)C2(C(=O)Nc3ccc(C(C)C)cc3)CC2)cc1,19% (active)
7,CC(C)Oc1ccc(CNC(=O)Cn2c(=O)oc3ccccc32)cc1,77% (inactive)
8,CCOc1cc(C2c3c(-c4ccc(Br)cc4)n[nH]c3C(=O)N2c2ccc(Cl)cc2)ccc1O (stereo unspecified),35% (active)
9,CCOC(=O)c1cnn2c(C(F)(F)F)cc(-c3ccc(Br)cc3)nc12,102% (inactive)
10,COc1ccc(CNC(=O)CCNS(=O)(=O)c2ccc3c(c2)CCCC(=O)N3)cc1,119% (inactive)
11,CCc1cccc(NC(=O)CC2Oc3ccc(C)cc3NC2=O)c1 (stereo unspecified),79% (inactive)
12,Clc1ccc(-c2nc3ncccn3c2Nc2ccc3c(c2)OCCO3)cc1,89% (inactive)
13,COc1ccc(N(C(=O)COc2ccccc2OC)S(=O)(=O)c2ccc(Cl)cc2)cc1,71% (inactive)
14,CC(=O)N1CCCC1c1nc2ccccc2n1Cc1cc(C)ccc1C (stereo unspecified),106% (inactive)
15,CCOC(=O)c1cnc2ccc(Cl)cc2c1Nc1ccc(OCC)cc1,-5% (active)
16,CCN(C(=O)c1cc2c(=O)oc3ccc(C)cc3c2s1)c1cc(OC)ccc1OC,78% (inactive)
17,COc1ccc(C2CC(=O)N(CC(=O)Nc3cc(C)ccc3C)c3ccccc3S2)cc1 (stereo unspecified),79% (inactive)
18,CCC(C(=O)Nc1cc(F)ccc1F)n1nc(C)c2c(C)n(-c3ccc(C)cc3)nc2c1=O (stereo unspecified),87% (inactive)
19,CC(C)OCCCn1c(SCc2ccccc2C#N)nc2c(sc3ccccc32)c1=O,87% (inactive)
20,O=C(Cn1ncc2c3ccccc3n(Cc3ccccc3F)c2c1=O)N1CCCCCC1,70% (inactive)
21,COC(=O)c1ccc(NC(=O)Cn2cnc3c2c(=O)n(C)c(=O)n3C)cc1,80% (inactive)

row,Structure (SMILES),survival
1,Cc1ccc2[nH]cc(C(c3ccccc3)c3cccs3)c2c1 (stereo unspecified),12% (active)
2,CC(=O)Nc1cccc(-c2nc3ccccc3o2)c1,107% (inactive)
3,Cc1cc(C)c2sc(NC(=O)c3ccc(S(=O)(=O)N4CCCC4)cc3)nc2c1,37% (active)
4,COc1ccccc1CNC(=O)c1cn(C)c2ccc(S(=O)(=O)N3CCC(C)CC3)cc2c1=O,92% (inactive)
5,COc1cccc(CNC(=O)Cn2c(=O)cc(C(F)(F)F)c3c(C)nn(C)c32)c1OC,90% (inactive)
6,COc1ccc(NC(=O)c2sc3nc(-c4cc5cccc(OC)c5oc4=O)[nH]c(=O)c3c2C)cc1,46% (inactive)
7,CC(C)OCCCNC(=O)CN1C(=O)COc2ccc(S(=O)(=O)N3CCOCC3)cc21,79% (inactive)
8,Cc1ccc(C)c(-c2[nH]c3c(c2-c2c(-n4cccc4)n(C)c(=O)[nH]c2=O)c(=O)[nH]c(=O)n3C)c1,59% (active)
9,CCCCSc1nnc2c(n1)OC(c1ccc(Br)s1)Nc1ccccc1-2 (stereo unspecified),10% (active)
10,COc1cccc(OCCSc2nc3ccccc3n2CC(=O)N2CCOCC2)c1,44% (active)
11,COc1ccc(N2CCN(C(=O)c3oc4ccccc4c3NC(=O)c3ccccc3OC)CC2)cc1,131% (inactive)
12,Cn1c(C(=O)NCCc2ccccc2)cc2cc(S(=O)(=O)N3CCCCC3)ccc21,94% (inactive)
13,COc1ccc(OCc2ccc(-c3nc(C#N)c(N4CCC(C(N)=O)CC4)o3)o2)cc1,72% (inactive)
14,CCOc1ccc(CCNC(=O)CSc2nc3ccccc3nc2Cc2ccc(C)cc2)cc1OCC,112% (inactive)
15,O=C(Nc1nnc(S(=O)(=O)N2CCc3ccccc32)s1)c1ccccc1,12% (active)
16,CC(C)Oc1ccc(CNC(=O)CCCn2c(=O)c3cccn3c3cccnc32)cc1,111% (inactive)
17,CCOc1ccccc1CNC(=O)c1ccc(NC(=O)N2CCSc3ncccc32)cc1,79% (inactive)
18,CN(C)c1cccc(C(=O)Nc2ccc(-c3nc4ccccc4s3)cc2)c1,106% (inactive)
19,COC(=O)c1ccccc1NS(=O)(=O)c1cc2c3c(c1)CC(=O)N3CCC2,46% (active)
